This passage reports Potency and outcome results from PubChem BioAssay (Tox21).

Results filed as inconclusive are left out. Unmarked numbers belong to inactive results. Calls of active or inactive are those of the source. Unless noted, calls follow the shape of the dose curve; as a rule, active = well fitted curve in the direction sought with a large enough effect in the repeat runs; inconclusive = weak or mixed curves; inactive = no such curve, though single readings can be large; an effect the other way counts as inactive or inconclusive.

A short description of assay [1]: qHTS assay to identify aromatase inhibitors - cell viability counter screen (AID 743084).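 Also: cells stimulated with testosterone during compound exposure; nearly all actives have a fitted effect of over 55% in size.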 Also: potency is read from the fitted curve at half-maximal effect. For orientation: Quantitative high-throughput screening tests each substance at several concentrations.
The nature of assay [2]: qHTS assay to identify small molecule that activate the aryl hydrocarbon receptor (AhR) signaling pathway - cell viability counter screen (AID 743086).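 Also: HepG2 liver cells carrying the AhR DRE luciferase reporter; series mostly up to about 70 µM; nearly all actives have a fitted effect of over 45% in size.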 The procedure, abridged:
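HepG2-AhR-luc (HG2L7.5c1) cells, 4000/well, were preincubated 5 h at 37C, exposed to compound in qHTS format for 24 hr at 37C, then given CellTiter-Fluor for 30 min; viability was read as fluorescence in the reporter wells.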

Assay [3] has as its target Peroxisome proliferator-activated receptor gamma (Homo sapiens) (UniProt P37231). In words: qHTS assay to identify small molecule agonists of the peroxisome proliferator-activated receptor gamma (PPARg) signaling pathway (AID 743094; active = well fitted activation curve with a large enough effect in the signal ratio in the repeat runs, not every such curve was filed as active; the % refers to the signal ratio). The procedure, abridged:
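Reporter activation was scored by fluorescence of cleaved LiveBLAzer B/G substrate (1 h, room temperature) in PPARg-bla HEK293H cells previously treated 17 h at 37C with DMSO-dissolved compounds.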

The target is the same in assay [4]. In words: qHTS assay to identify small molecule antagonists of the peroxisome proliferator-activated receptor gamma (PPARg) signaling pathway (AID 743191; calls by dose curve; also: series mostly up to about 63 µM; nearly all actives have a fitted effect of over 30% in size). The procedure, abridged: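 GeneBLAzer PPARg UAS-bla HEK293H cells carrying a UAS-driven beta-lactamase reporter were plated at 3000 cells/well, preincubated 5 h at 37C, then given compound for 17 h at 37C; LiveBLAzer B/G FRET substrate was read after 1 h at room temperature.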

Assay [5] can be described thus: qHTS assay for small molecule agonists of the antioxidant response element (ARE) signaling pathway (AID 743202; active = well fitted activation curve with a large enough effect in the signal ratio in the repeat runs, not every such curve was filed as active; the % refers to the signal ratio; also: potency is read from the fitted curve at half-maximal effect). The procedure, abridged:
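Steps: seed ARE-bla HepG2 cells (2,000/well); incubate 5 h at 37 C; add compounds by pin tool; incubate 16 h at 37 C; add FRET substrate; read fluorescence after 2 h at RT.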

A short description of assay [6]: qHTS assay for small molecule agonists of the antioxidant response element (ARE) signaling pathway - cell viability counter screen (AID 743203; calls by dose curve; also: nearly all actives have a fitted effect of over 55% in size; also: potency is read from the fitted curve at half-maximal effect). The procedure, abridged:
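Viability counter screen: stably transfected ARE-bla HepG2 line, 16 hrs compound exposure at 37C/5% CO2, ATP-based CellTiter-Glo luminescence measured in the reporter wells.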

Assay [7] can be described thus: qHTS assay for small molecule activators of the heat shock response signaling pathway - cell viability counter screen (AID 743209). Also: nearly all actives have a fitted effect of over 50% in size. The procedure, abridged: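 Viability of HSE-bla HeLa cells is measured with CellTiter-Glo in the wells already used for the reporter read. Compound exposure lasts 5 h at 37 C, and luminescence is read after 30 min at room temperature.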

In assay [8] the target is Peroxisome proliferator-activated receptor delta (Homo sapiens) (UniProt Q03181). In words: qHTS assay to identify small molecule antagonists of the peroxisome proliferator-activated receptor delta (PPARd) signaling pathway (AID 743215; active = well fitted inhibition curve with a large enough effect in the signal ratio in the repeat runs, not every such curve was filed as active; the % refers to the signal ratio;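 also: cells stimulated with agonist L165041 at 300 nM final during compound exposure; series mostly up to about 62 µM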). The procedure, abridged: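 Plated HEK293H PPARd-bla cells rested 5 h at 37 C and 5% CO2. Compound, then agonist L165041 at 300 nM final, was added; 17 h at 37 C followed. Substrate loading, 2 h room temperature, fluorescence measured.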
Peroxisome proliferator-activated receptor delta (Homo sapiens), sequence (Q03181 whole entry, looked up): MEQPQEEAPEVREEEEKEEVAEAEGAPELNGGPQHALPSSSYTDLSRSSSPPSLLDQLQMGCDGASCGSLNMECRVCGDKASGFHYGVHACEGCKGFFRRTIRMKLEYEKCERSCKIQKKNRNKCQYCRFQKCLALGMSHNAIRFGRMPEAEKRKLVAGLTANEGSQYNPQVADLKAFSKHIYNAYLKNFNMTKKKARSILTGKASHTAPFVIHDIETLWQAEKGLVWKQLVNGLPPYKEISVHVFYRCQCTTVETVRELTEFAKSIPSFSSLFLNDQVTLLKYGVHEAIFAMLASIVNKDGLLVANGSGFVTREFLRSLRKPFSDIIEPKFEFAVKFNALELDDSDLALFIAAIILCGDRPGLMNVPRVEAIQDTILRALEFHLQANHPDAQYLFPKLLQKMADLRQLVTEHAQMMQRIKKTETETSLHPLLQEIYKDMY

The nature of assay [9]: qHTS assay to identify small molecule antagonists of the farnesoid-X-receptor (FXR) signaling pathway - cell viability counter screen (AID 743221; active = well fitted cell-killing curve with a large enough effect in the repeat runs, not every such curve was filed as active; also: nearly all actives have a fitted effect of over 50% in size). The procedure, abridged:
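After a 5 h settling period, FXR-bla HEK 293T cells receive compound and chenodeoxycholic acid (50 uM final) and incubate 16 h at 37 C; CellTiter-Glo luminescence, read after 30 min at room temperature, reports cell viability.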

For assay [10], the target named is Vitamin D3 receptor (Homo sapiens) (UniProt P11473). In words: qHTS assay to identify small molecule agonists of the vitamin D receptor (VDR) signaling pathway (AID 743222; calls by dose curve). The procedure, abridged: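 Fluorescence from cleaved LiveBLAzer B/G FRET substrate served as readout. VDR-bla cells had been treated 16 h at 37C with test compounds in DMSO, following a 4 h settling period, and substrate was loaded for 2 h at RT.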
Vitamin D3 receptor (Homo sapiens), sequence (P11473 whole entry, looked up): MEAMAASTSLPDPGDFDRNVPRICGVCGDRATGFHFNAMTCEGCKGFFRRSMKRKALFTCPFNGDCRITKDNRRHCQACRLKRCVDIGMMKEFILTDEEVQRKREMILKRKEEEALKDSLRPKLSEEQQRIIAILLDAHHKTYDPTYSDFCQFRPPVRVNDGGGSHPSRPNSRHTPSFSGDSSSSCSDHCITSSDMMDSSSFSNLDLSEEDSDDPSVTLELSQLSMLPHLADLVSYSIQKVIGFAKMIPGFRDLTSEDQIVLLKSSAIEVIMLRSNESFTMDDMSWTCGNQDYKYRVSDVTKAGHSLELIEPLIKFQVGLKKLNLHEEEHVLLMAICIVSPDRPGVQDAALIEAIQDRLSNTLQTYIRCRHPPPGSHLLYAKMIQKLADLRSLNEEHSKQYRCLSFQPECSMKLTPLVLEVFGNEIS

Assay [11] is described as follows: qHTS assay to identify small molecule antagonists of the peroxisome proliferator-activated receptor gamma (PPARg) signaling pathway - cell viability counter screen (AID 743194). Also: nearly all actives have a fitted effect of over 55% in size. The procedure, abridged:
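PPARg-UAS-bla HEK293H cells were plated, rested 5 h at 37 C, then treated with compounds plus rosiglitazone (50 nM final) for 17 h at 37 C; viability was then read by CellTiter-Glo luminescence after 30 min at room temperature.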

Assay [12] can be described thus: qHTS assay for small molecule activators of the heat shock response signaling pathway (AID 743210; active = well fitted activation curve with a large enough effect in the signal ratio in the repeat runs, with a control signal flat, not every such curve was filed as active; the % refers to the signal ratio;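 also: HeLa cells with beta-lactamase reporter driven by heat shock elements; series mostly up to about 63 µM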). The procedure, abridged: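 Activation of heat shock element-controlled beta-lactamase expression is measured in HeLa cells by LiveBLAzer FRET fluorescence, with compound exposure lasting 5 h at 37 C and substrate loading 2.5 h at room temperature.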
A short description of assay [13]: qHTS assay to identify small molecule agonists of the peroxisome proliferator-activated receptor delta (PPARd) signaling pathway - cell viability counter screen (AID 743211). Also: nearly all actives have a fitted effect of over 55% in size. Also: potency is read from the fitted curve at half-maximal effect. The procedure, abridged:
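qHTS cell viability: PPARd-bla HEK293H; 17 h cpd, 37C; CellTiter-Glo, luminescence at 30 min RT.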

Assay [14] is described as follows: qHTS assay to identify small molecule antagonists of the peroxisome proliferator-activated receptor delta (PPARd) signaling pathway - cell viability counter screen (AID 743213). Also: nearly all actives have a fitted effect of over 50% in size. Also: potency is read from the fitted curve at half-maximal effect. The procedure, abridged:
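HEK293H cells with the PPARd UAS-bla reporter, co-treated 17 h at 37 C with compounds and L165041 (300 nM final), were lysed with CellTiter-Glo. Luminescence indicated viable cell content.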

The nature of assay [15]: qHTS assay to identify small molecule agonists of the farnesoid-X-receptor (FXR) signaling pathway - cell viability counter screen (AID 743218). Also: nearly all actives have a fitted effect of over 45% in size. The procedure, abridged: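 Viability of FXR-bla HEK 293T cells is measured by ATP-based CellTiter-Glo luminescence following 16 h compound treatment at 37 C and a prior 2 h room-temperature beta-lactamase substrate step.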
For assay [16], the target named is Peroxisome proliferator-activated receptor delta (Homo sapiens) (UniProt Q03181). In words: qHTS assay to identify small molecule agonists of the peroxisome proliferator-activated receptor delta (PPARd) signaling pathway (AID 743212; calls by dose curve). The procedure, abridged: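 Cells expressing a UAS-driven beta-lactamase reporter (PPARd-bla HEK293H) were given test compounds after a 5 h settle and kept at 37 C. Reporter activity was then measured as FRET fluorescence using LiveBLAzer B/G substrate.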

In assay [17] the target is Vitamin D3 receptor (Homo sapiens) (UniProt P11473). In words: qHTS assay to identify small molecule antagonists of the vitamin D receptor (VDR) signaling pathway (AID 743223; active = well fitted inhibition curve with a large enough effect in the signal ratio in the repeat runs, not every such curve was filed as active; the % refers to the signal ratio). The procedure, abridged: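 Reporter line VDR-bla; stimulus 1alpha,25-(OH)2 vitamin D3, 3 nM final; compound co-addition, 16 h 37C/5% CO2; LiveBLAzer B/G substrate 2 h RT; fluorescence intensity.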

Assay [18] addresses Bile acid receptor (Homo sapiens) (UniProt Q96RI1). In words: qHTS assay to identify small molecule antagonists of the farnesoid-X-receptor (FXR) signaling pathway (AID 743217; active = well fitted inhibition curve with a large enough effect in the signal ratio in the repeat runs, not every such curve was filed as active; the % refers to the signal ratio). The procedure, abridged: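 Screen of the Tox21 10K library in quantitative HTS format using FXR-UAS-bla HEK 293T reporter cells. Agonist chenodeoxycholic acid, 50 uM final, added with compounds; 16 h incubation at 37 °C; beta-lactamase FRET fluorescence measured.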

Assay [19] has the same target. The assay is described as follows: qHTS assay to identify small molecule agonists of the farnesoid-X-receptor (FXR) signaling pathway (AID 743220; active = well fitted activation curve with a large enough effect in the signal ratio in the repeat runs, not every such curve was filed as active; the % refers to the signal ratio). The procedure, abridged: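 FXR-UAS-bla HEK 293T cells carrying a UAS-driven beta-lactamase reporter were plated for 5 h at 37C/5% CO2, then exposed to DMSO-dissolved Tox21 10K compounds for 16 h at 37C. A LiveBLAzer B/G FRET substrate was loaded for 2 h at room temperature before fluorescence reading.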

Peroxisome proliferator-activated receptor gamma (Homo sapiens), sequence (P37231 whole entry, looked up): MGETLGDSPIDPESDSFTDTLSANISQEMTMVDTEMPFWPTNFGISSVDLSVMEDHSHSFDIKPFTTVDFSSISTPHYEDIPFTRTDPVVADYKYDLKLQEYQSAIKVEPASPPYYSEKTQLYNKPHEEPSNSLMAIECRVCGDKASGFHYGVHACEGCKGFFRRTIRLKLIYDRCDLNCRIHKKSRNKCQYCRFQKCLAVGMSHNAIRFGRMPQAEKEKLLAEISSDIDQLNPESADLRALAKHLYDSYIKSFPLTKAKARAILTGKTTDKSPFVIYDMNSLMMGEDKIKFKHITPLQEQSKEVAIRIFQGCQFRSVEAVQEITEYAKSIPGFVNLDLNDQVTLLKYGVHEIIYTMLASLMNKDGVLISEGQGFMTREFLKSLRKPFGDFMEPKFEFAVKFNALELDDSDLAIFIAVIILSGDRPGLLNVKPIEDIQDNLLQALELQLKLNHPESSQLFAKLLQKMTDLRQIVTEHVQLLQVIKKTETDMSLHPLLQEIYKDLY
Bile acid receptor (Homo sapiens), sequence (Q96RI1 whole entry, looked up): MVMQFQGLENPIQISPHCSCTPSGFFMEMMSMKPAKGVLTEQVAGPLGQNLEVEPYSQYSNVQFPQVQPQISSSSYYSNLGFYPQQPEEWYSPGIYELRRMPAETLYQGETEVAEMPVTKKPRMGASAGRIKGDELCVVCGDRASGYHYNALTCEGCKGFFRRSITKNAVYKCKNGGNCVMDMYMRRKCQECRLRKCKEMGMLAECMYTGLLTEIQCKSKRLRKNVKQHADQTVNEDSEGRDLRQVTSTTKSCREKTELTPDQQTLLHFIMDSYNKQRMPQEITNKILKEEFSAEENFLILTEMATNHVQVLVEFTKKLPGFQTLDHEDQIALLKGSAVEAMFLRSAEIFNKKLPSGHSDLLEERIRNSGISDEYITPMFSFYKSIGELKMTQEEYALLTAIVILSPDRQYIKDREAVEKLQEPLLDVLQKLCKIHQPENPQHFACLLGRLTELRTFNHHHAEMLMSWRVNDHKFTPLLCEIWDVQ

Consider `CCN(CC)CCOC(=O)C(c1ccccc1)C1CCCCC1` (configuration not stated), for which the Potency result in assay [1], in assay [2], in assay [3], in [4], in assay [5] and in [6] was “inactive” in each case. Also, the Potency result in [7], in assay [8], in assay [9] and in assay [10] was “inactive” in each case.

For the compound `CCC(=O)O[C@]1(C(=O)CCl)[C@@H](C)C[C@H]2[C@@H]3CCC4=CC(=O)C=C[C@]4(C)[C@@]3(F)[C@@H](O)C[C@@]21C`, the Potency result in assay [1], in assay [2], in [3], in [4], in assay [11] and in assay [6] was “inactive” in each case. In addition, the Potency result in assay [7], in [12], in assay [13], in [14], in assay [15] and in assay [9] was “inactive” throughout. Moreover, the Potency result in assay [10] is “inactive”.

Regarding `c1cc(CCCc2ccncc2)ccn1`, the Potency result in assay [1], in assay [2], in assay [3], in [11], in [5] and in assay [6] was “inactive” in each case. Moreover, the Potency entry in [7], in [12], in assay [13], in assay [16], in assay [14] and in [8] was “inactive” each time. The Potency entry in [15], in [9] and in assay [10] was “inactive” in each case. The result in assay [17] was inactive.

For `CC(C)(C)OCC1CO1` (configuration not stated), the Potency entry in assay [1], in assay [2], in [3], in assay [11], in assay [5] and in assay [6] was “inactive” throughout. In addition, the Potency result in assay [7], in assay [12], in [13], in assay [16], in assay [14] and in assay [8] was “inactive” in each case. Also, the Potency entry in assay [15], in assay [9] and in [10] was “inactive” each time. In addition, the result in assay [17] was inactive.

Turning to `O=C(Cl)c1cc(C(=O)Cl)cc(C(=O)Cl)c1`, the Potency entry in [2], in assay [3], in assay [4], in assay [7], in [13] and in assay [16] was “inactive” in each case. The Potency result in assay [14], in assay [8], in [18], in [15], in assay [19] and in assay [9] was “inactive” throughout.

On to `O=C1[C@H]2CCCC[C@H]2C(=O)N1CCCCN1CCN(c2nsc3ccccc23)CC1`, for which the values for the Potency in assay [1] and in assay [5] were 29.8 µM (active) and 23.7 µM (active), respectively. The Potency entry in assay [11], in assay [6], in assay [7], in assay [12], in assay [13] and in assay [16] was “inactive” throughout. For the same compound, the Potency result in assay [14], in assay [8], in assay [18], in assay [15], in assay [19] and in assay [9] was “inactive” in each case.

Regarding `CN1CCC(N(Cc2cccs2)c2ccccc2)CC1`, the Potency result in assay [1], in [3], in assay [11], in assay [6] and in [16] was “inactive” in each case.

On to `CC(C)CC(=O)C1C(=O)c2ccccc2C1=O`, for which the Potency result in assay [1], in [2], in [6], in assay [7], in [12] and in assay [13] was “inactive” in each case. Besides, the Potency result in assay [16], in [14], in assay [8], in assay [15], in [19] and in assay [9] was “inactive” throughout.

`CNCCCN1c2ccccc2CCc2ccccc21`: the Potency entry in [1], in assay [2], in assay [11], in assay [7], in assay [12] and in assay [19] was “inactive” throughout. Besides, the Potency is 29.8 µM (active) in [6], 26.6 µM (active) in assay [13] and 9.44 µM (active) in [14].
